Screening results deposited in PubChem by National Center for Advancing Translational Sciences (NCATS).
Hits are enriched below; roughly 2.6% of the tested compounds scored in any of these assays.
uPA surface inh = qHTS for Inhibitors of Cell Surface uPA Generation | cell surface uPA generation assay, qHTS | 330,000 tested, 0.31% active | Potency, µM (doses to about 38.3 µM), for inactives: top-dose activity change, negative = inhibition, most hits filed as inhibitors; active means well fitted inhibition curve with a large enough effect; inconclusive means small, poorly fitted or top-dose-only effect; inactive means no such curve, though single readings can be large or run the other way; tested in mouse RAW 264.7 cells; further: potency means the concentration at half of the fitted maximal effect; on the % scale 0 is the no-effect control and ±100 the full control effect; nearly all actives have a fitted effect of over 55% in size
ATXN2 expr inh = Primary qHTS for Inhibitors of ATXN expression. HEK-293 ATXN2-luciferase reporter, luminescence, 24 h. Potency, µM (series often up to 57 µM), inactives show at the top dose activity change, negative = inhibition, usual class: inhibitors. 360,000 tested, 0.72% active; further: potency means the concentration at half of the fitted maximal effect; on the % scale 0 is the no-effect control and ±100 the full control effect; nearly all actives have a fitted effect of over 55% in size
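qHTS (up to 57 uM final) was run with 24 h compound exposure of reporter cells at 37 °C. Each well was multiplexed: SteadyGlo luminescence measured ATXN2-luciferase expression after a fluorogenic Gly-Phe-AFC viability readout (25 uM final).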
HepG2 tox = qHTS for Inhibitors of TGF-b: Cytotox Counterscreen | HepG2 CAGA-GFP viability, ATP luminescence, 18 h | Potency, µM (highest dose often 46.1 µM), for the others: at the top dose activity change, negative = cytotoxicity, most hits filed as cytotoxic | 410,000 tested, 0.76% active; further: potency means the concentration at half of the fitted maximal effect
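CellTiter-Glo luminescence gave cytotoxicity after 18 hours at 37 degrees C. The cells were HepG2 CAGA-GFP in 1% FBS DMEM, stimulated with 500 pg/mL TGF-beta after compound addition. %Activity was normalised to no-cell wells (complete cell-killing) and DMSO (no toxicity), and curves were fitted and classified.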
S2 tox = Viability Counterscreen for Primary qHTS for Inhibitors of ATXN expression | S2 cells (HEK-293 line with an ATXN2-luciferase reporter) viability, CellTiter-Fluor protease fluorescence, 24 h | Potency, µM (titrated, usually from 56.7 µM), hits mostly cytotoxic | 400,000 tested, 0.49% active; further: potency means the concentration at half of the fitted maximal effect; nearly all actives have a fitted effect of over 40% in size
TGFb SMAD3 inh = qHTS for Inhibitors of TGF-b. HepG2 CAGA-GFP TGF-b/SMAD3 reporter, GFP fluorescence, 18 h; TGF-beta stimulated, 500 pg/mL final. Potency, µM (titrated, usually from 46.1 µM), for inactives: top-dose activity, negative = inhibition, usual class: inhibitors. 410,000 tested, 1.2% active. AID 588855, 2011; further: potency means the concentration at half of the fitted maximal effect; on the % scale 0 is the no-effect control and ±100 the full control effect; nearly all actives have a fitted effect of over 65% in size
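Inhibition was scored as loss of TGF-beta-induced (500 pg/mL final, 18 hours, 37 degrees C) GFP in HEPG2 cells carrying a CAGA-GFP reporter, in DMEM with 1% FBS. Well GFP was summed per cell; Activity was normalised to unstimulated and stimulated DMSO wells, then concentration-response fitting.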
Giardia killer = Small Molecules that selectively kill Giardia lamblia: qHTS; AID 540267, 2011; 340,000 tested, 0.15% active; Giardia lamblia trophozoite viability; activity change, % at 7.66 µM, hits read low; in the data active means activity change below about -80%; inconclusive means between about -30% and that limit;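 further: parasites exposed to compound for two days anaerobically before the ATP read; on the % scale 0 is the no-effect control and ±100 the full control effect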
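Killing of trophozoites was scored by loss of ATP luminescence after a 48 hrs anaerobic exposure to compounds at 37 deg C, using 100 cells per well.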
* hit, by the source's call; i = inactive; u = inconclusive; x = no result given. Unless noted, the call rests on the fitted dose curve; in most records, active means well fitted curve in the direction sought with a large enough effect; inconclusive means small, poorly fitted or top-dose-only effect, or another doubt; inactive means no such curve, though single readings can be large; an effect the other way counts as inactive or inconclusive.

SMILES	uPA surface inh	ATXN2 expr inh	HepG2 tox	S2 tox	TGFb SMAD3 inh	Giardia killer
OC1(c2ccc(Cl)c(Cl)c2)C[n+]2ccccc2N1Cc1ccccc1 (stereo not drawn)	0.5%	35.5µM*	-89.6%	x	u	8.6
COc1ccc(CS(=O)(=O)/C(Cl)=C(/Cl)C(=O)Nc2ccc(OC)nc2)cc1	11.1%	12.6µM*	-106.9%	u	u	4.0
CCCS(=O)(=O)N1CCCC(C(=O)NCCCOC)C1 (stereo not drawn)	x	14.3%	-3.0%	i	11.4%	x
CN(C)c1ccc(N=Nc2ccc(/C=C/c3ccnc4ccccc34)cc2)cc1	x	x	-37.6%	x	259.8%	x
Cc1ccc(-c2cc(C(=O)N3CCN(c4ccccc4O)CC3)c3ccccc3n2)cc1	-4.1%	7.0%	1.9%	u	0.5%	-5.7
COc1ccccc1C(=O)N1CCCC(c2nc(SCCN3CCOCC3)ncc2C)C1 (stereo not drawn)	x	x	x	i	x	x
CCN1CCC(N(Cc2ccc3c(c2)OCO3)C(=O)Nc2cc(Cl)ccc2C(=O)OC)CC1	x	25.1µM*	-108.3%	15.8µM*	u	x
Cc1ccc(O)c2ncccc12	x	15.8µM*	x	u	x	x
COc1cc(CN2c3ccc(Br)cc3C(=O)CS2(=O)=O)cc(OC)c1	x	x	-58.9%	x	11.2µM*	x
O=C(Nc1ccccc1Cl)c1cc(C2CCCN(S(=O)(=O)c3cccs3)C2)on1 (stereo not drawn)	x	-11.9%	11.2µM*	i	u	x
O=C(NCc1ccccc1)c1cc(-c2cccc(O)c2)on1	2.82µM*	39.2%	-43.0%	u	-21.4%	-19.8
COc1ccc(Br)cc1C(=O)NC(=S)Nc1ccc(CN2CCOCC2)cc1	-4.6%	25.1µM*	-17.1%	i	-7.6%	24.1
CCCOc1cccc(OCC(=O)Nc2nc3ccccc3[nH]2)c1	-11.8%	-13.2%	-35.9%	i	0.0%	3.3
CCCCCc1cc(=O)oc2c(C(CCN3CCN(c4ccccc4)CC3)c3ccc4c(c3)OCO4)c(OC)cc(OC)c12 (stereo not drawn)	-11.3%	-3.1%	-13.2%	u	-7.9%	-5.9
Clc1nc(CN2CCCCC2)nc2sc3c(c12)CCCC3	u	x	-38.8%	u	25.1µM*	16.6
O=C(Nc1ncc(SCCN2CCCC2)s1)[C@]1(c2ccc(S(=O)(=O)C3CC3)cc2)C[C@@H]1C1CCCCC1	x	27.3µM*	x	x	x	x
COc1cc(OC)c(/C=C/c2ccc3ccccc3n2)c(OC)c1	x	x	-32.8%	x	u	x
CC(C)(CO)NC(=O)c1cnn(-c2ncc3c(n2)-c2ccccc2CC3)c1C1CC1	x	x	x	i	x	x
CC1=NNC(=O)/C1=C\c1cn(-c2ccccc2)nc1-c1ccc(Cl)cc1	-11.0%	12.6µM*	-94.2%	x	3.55µM*	3.3
C[C@H]1C[C@H](O)c2ccsc2S1(=O)=O	x	7.3%	x	i	x	x
COC(=O)c1[nH]c2c(c1C)C(=O)CC(c1cc(OC)ccc1OC)C2 (stereo not drawn)	5.62µM*	-8.7%	1.5%	u	-3.4%	-8.0
CC(=O)NCCNC(=O)c1cnn(-c2nccc(-c3cc(C)sc3C)n2)c1C	x	x	x	i	x	x
O=C(CN1CCCCC1)Nc1cccc(Oc2ccccc2)c1	2.5%	10.7%	-25.1%	i	-18.0%	8.3
CC(=O)Nc1cc(O)c2nonc2c1O	x	x	0.562µM*	x	0.562µM*	-3.2
CCc1ccc(NC(=O)CSc2nnc(-c3ccccc3)n2C)cc1	x	x	7.9%	x	12.5%	x
SMILES	uPA surface inh	ATXN2 expr inh	HepG2 tox	S2 tox	TGFb SMAD3 inh	Giardia killer
O=C1C[C@H]2C=CCc3cccc(c32)CN1Cc1ccc(Cl)cc1	x	x	-58.8%	x	10µM*	x
CCOc1ccc(Nc2nc(NCC3CCCO3)c3ccccc3n2)cc1 (stereo not drawn)	-8.9%	u	-51.3%	u	11.2µM*	30.8
CNC[C@H](Cc1ccccc1)NC[C@@H](Cc1cccc2ccccc12)NCCc1ccc(C)cc1	-3.7%	u	17.8µM*	u	u	5.5
COc1cccc(C(=O)NCC2Cc3c(F)ccc(-c4ncccn4)c3O2)c1OC (stereo not drawn)	x	x	x	i	x	x
COc1ccc(-c2sc3cc(OC)ccc3c2-c2ccc(OCCN3CCCCC3)cc2)cc1	x	22.4µM*	x	x	x	x
COc1cc(/C=C/c2ccc3c(Br)cc(Br)c(O)c3n2)ccc1O	21.0%	x	-44.6%	u	u	10.1
NC1(Cc2ccc(Cl)cc2)CCN(c2ncnc3[nH]ccc23)CC1	x	27.3µM*	x	x	x	x
Cc1cc(C)n2c(Nc3ccc(C(C)C)cc3)c(-c3ccsc3)nc2n1	x	x	-21.4%	x	3.55µM*	x
COc1cccc(CN2CCC3(CCC(CNC(=O)c4ccco4)O3)CC2)c1OC (stereo not drawn)	x	x	x	i	x	x
c1ccc2sc(SCSc3nc4ccccc4s3)nc2c1	10.6%	x	-41.5%	i	-11.3%	4.1
CN(C)c1nc2cc3c(cc2cc1CN(CC1CCCO1)C(=O)c1cccc(F)c1)OCO3 (stereo not drawn)	x	x	x	i	x	x
COc1cccc(NC(=O)c2nc(S(C)(=O)=O)ncc2Cl)c1	-17.5%	u	-96.0%	u	15.8µM*	-9.9
CCOC(=O)NNc1ccc(N(CC)CC(C)O)nn1 (stereo not drawn)	x	5.4%	x	i	x	x
N#Cc1ccc(C#Cc2ccc3oc4ccccc4c(=O)c3c2)cc1	-2.4%	2.9%	3.6%	i	-7.6%	-4.5
